A selection: hits, their analogues and other compounds. The true share with any hit is near 32%.
CYP2C19 act = human CYP2C19 activators, primary screen, biochemical, luminescence; Cytochrome P450 2C19 (Homo sapiens), P33261; recombinant CYP2C19, luciferin-H EGE luminescence; stronger effect = higher value; 0 = fully inhibited enzyme, 1 = untreated enzyme; activation factor at 5 µM; 96,000 tested, under 10 active; AID 1025, 2008;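 active = activation factor of at least 2 at 5 µM in the primary screen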
Target sequence (P33261 whole entry, looked up): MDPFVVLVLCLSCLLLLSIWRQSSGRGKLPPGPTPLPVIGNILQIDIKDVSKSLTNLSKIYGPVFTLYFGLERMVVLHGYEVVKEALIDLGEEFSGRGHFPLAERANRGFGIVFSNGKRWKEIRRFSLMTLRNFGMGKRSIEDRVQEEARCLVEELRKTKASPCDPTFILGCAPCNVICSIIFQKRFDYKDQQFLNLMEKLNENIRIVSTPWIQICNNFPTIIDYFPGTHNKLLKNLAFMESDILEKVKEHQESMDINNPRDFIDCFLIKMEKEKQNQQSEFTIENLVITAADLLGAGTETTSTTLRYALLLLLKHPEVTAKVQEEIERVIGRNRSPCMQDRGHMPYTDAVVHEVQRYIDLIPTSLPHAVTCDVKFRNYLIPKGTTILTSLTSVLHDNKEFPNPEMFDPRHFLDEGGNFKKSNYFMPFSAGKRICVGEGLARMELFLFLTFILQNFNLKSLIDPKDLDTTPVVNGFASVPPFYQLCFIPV
CYP2C19 inh = blockers of cytochrome P450 2C19 activity – biochemical, luminescence, ADME assay, primary screen. AID 778, 2007. 96,000 compounds, 21% hits. P33261. inhibition, % at 5 µM. CYP2C19 Supersomes, luciferin-H EGE luminescence, 30 min;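 active = CYP2C19 inhibition above a set limit at 5 µM in the primary screen, cut at about 50% in these data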
CYP2C9 act = human CYP2C9 activators, primary screen, biochemical, luminescence; Cytochrome P450 2C9 (Homo sapiens), P11712; recombinant CYP2C9, luciferin-H conversion; stronger effect = higher value; factor 1 = untreated enzyme, 0 = blocked; activation factor at 5 µM; 96,000 compounds, 1.4% hits;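 active = activation factor of 2 or more for CYP2C9 at a 5 µM dose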
CYP2C9 inh = blockers of cytochrome P450 2C9 activity – biochemical, luminescence, ADME assay, primary screen; CYP2C9 Supersomes, luciferin-H conversion; AID 777, 2007; P11712; 96,000 compounds, 20% hits; inhibition, % at 5 µM;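 active = blocking of liver enzyme CYP2C9 beyond about 50% at 5 µM, limit read from the data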
PostGolgi yeast = phenotypic screen on post-Golgi transport, primary screen | post-Golgi transport phenotypic cell assay | inhibition, % at 10 µM | 98,000 compounds, 0.9% hits | AID 739, 2007;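 also: yeast cells grown in 1536-well plates; yeast grown about 18 h at 30C before absorbance read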
PostGolgi ctrl = growth inhibition of yeast control strain, primary screen, counter-screen for post-Golgi transport modulator project | AID 738, 2007 | efflux-deficient yeast background strain, growth absorbance A615, 16 h | 98,000 compounds, 5% hits | inhibition, % at 10 µM
Numbers stand for hits; 0 = inactive; - = no result shown. Rule as the data show it, unless noted: active = inhibition above about 30%; inactive = the rest.

SMILES	CYP2C19 act	CYP2C19 inh	CYP2C9 act	CYP2C9 inh	PostGolgi yeast	PostGolgi ctrl
Cc1ccc(-n2c(C)cc(C(=O)CSc3nnnn3C)c2C)cc1	0	53	0	61	0	0
Cc1[nH]c2ccccc2c1-c1nc2ccccc2[nH]1	0	0	0	67.6	0	0
CC(NC(=O)C1CCN(c2nnc(-n3cccc3)s2)CC1)C12CC3CC(CC(C3)C1)C2 (stereo unspecified)	0	0	0	0	0	0
CC(NC(=O)COc1ccc(/C=N/NC(=O)C(=O)Nc2ccccc2Br)cc1)c1ccccc1 (stereo unspecified)	0	0	0	69	0	0
Nc1nc(SCC(=O)Nc2cc(-c3ccccc3)nn2-c2ccccc2)n[nH]1	0	93.6	0	60.5	0	0
CC(C)CCOP(=O)(c1ccc(N(C)C)cc1)C(O)c1ccccc1F (stereo unspecified)	0	74	0	0	0	0
COc1ccccc1CNC(=O)CN(C)CC(=O)Nc1cccc(F)c1	0	92	0	85	0	0
CCn1c(CCn2ccnc2C)n[nH]c1=S	0	0	0	0	0	38
CCOC(=O)C1=C(C)NC(=O)CC1c1ccccc1 (stereo unspecified)	0	0	0	0	0	0
COc1ccc(S(=O)(=O)N2Cc3ccccc3CC2C(=O)Nc2nccs2)cc1OC (stereo unspecified)	0	86	0	69	0	0
CCC(c1nnnn1CCOC)N1CCN(Cc2ccccc2)CC1 (stereo unspecified)	0	0	0	0	0	31
Cc1cc(OCC(=O)c2ccc(F)cc2)ccc1N1C(=O)CCC1=O	0	0	0	0	0	0
COCC(=O)N(Cc1ccccc1)c1ccccn1	0	0	0	0	0	0
COc1cc(C=O)cc(OC)c1OS(=O)(=O)c1ccc(NC(C)=O)cc1	0	91	2.8	0	0	0
Cc1ccc(S(=O)(=O)N2CCOCC2)cc1C(=O)NCc1ccco1	0	0	0	0	0	0
Cc1cccc(OCC(=O)O/N=C(\N)c2ccccn2)c1	0	0	0	0	0	0
CCOC(=O)N1CCC(NC(=O)c2ccc3nc4ccccc4c(=O)n3c2)CC1	0	0	0	0	0	0
COc1ccc(N2C(=O)c3ccccc3NC23C(=O)N(C)c2ccccc23)cc1 (stereo unspecified)	0	0	0	0	0	0
COc1ccc(NC(=O)CCN2CCN(S(=O)(=O)c3cc(Cl)ccc3OC)CC2)cc1	0	96.8	0	64.8	0	0
O=C(Cc1cccs1)N1CCCC(c2nc3c(nnn3Cc3cccc(Cl)c3)c(=O)[nH]2)C1 (stereo unspecified)	0	66.1	0	95.8	0	0
CC(=O)c1ccc(NC(=O)Oc2ccccc2)cc1	0	54	0	0	0	0
COC(=O)c1ccc(NC(=O)CCn2cccc2)cc1	0	0	0	0	0	0
CCS(=O)(=O)N1CCC(C(=O)NCc2ccco2)CC1	0	0	0	0	0	0
Cc1cc(NS(=O)(=O)c2ccc(NC(=O)CCN3C(=O)c4ccccc4C3=O)cc2)no1	0	0	0	0	0	0
[O-][N+]12CCN(CC1)c1ccccc12	0	0	0	0	0	0
SMILES	CYP2C19 act	CYP2C19 inh	CYP2C9 act	CYP2C9 inh	PostGolgi yeast	PostGolgi ctrl
Cc1occc1-c1nnc(SCC(=O)N2c3ccccc3CCc3ccccc32)n1C	0	0	0	0	0	0
CC(C)(C)NC(=O)C1Cc2ccccc2CN1C(=O)Nc1cccc(Cl)c1 (stereo unspecified)	0	0	0	0	0	0
O=C1CC(c2ccccc2)CCc2sccc2N1 (stereo unspecified)	0	66	0	0	0	0
Cc1cccc(C2=N/C(=C\c3cccnc3)C(=O)O2)c1	0	0	0	0	0	0
COc1ccc(C(=O)Nc2ccccc2C(=O)NCCCn2ccnc2)cc1	0	85	0	100	0	0
CC(=O)Nc1cccc(Oc2nc(C)cc(C)c2C#N)c1	0	0	0	0	0	32
CC(=O)CCc1c(C)c2cc(C)ccc2[nH]c1=O	0	0	0	0	0	0
COc1ccc(CNC(=O)CSc2nnc(C)s2)cc1	0	0	0	0	-	-
COc1ccc(Cl)cc1NC(=O)C/C(C)=N/NC(=O)CC#N	0	0	0	0	0	0
CC(C)Cc1cc(C(=O)Nc2c(F)cc(F)cc2Br)no1	0	68	0	0	0	0
O/N=C1/C2C3CC4C5C3C1C5C1(OCCO1)C42 (stereo unspecified)	0	0	0	0	0	0
O=C(Nc1ccc(O)cc1)C1CC=CCC1 (stereo unspecified)	0	0	0	0	0	0
CC1=C(C(=O)OC(C)(C)C)C(c2ccco2)C(C#N)=C(N)O1 (stereo unspecified)	0	93	0	52	0	0
Cc1cc(N2C(=O)C3C4C=CC(C4)C3C2=O)ccc1Br (stereo unspecified)	0	72.8	0	0	0	0
CC(C)C(CC(=O)NCc1ccco1)c1ccco1 (stereo unspecified)	0	0	0	0	0	0
Cc1ccc(C(C#N)c2ccc(C(=O)c3ccc(F)cc3)cc2)cc1 (stereo unspecified)	0	0	0	60	0	0
Cc1sc2nc(C)n(/N=C/c3ccccc3)c(=O)c2c1C	0	76.6	0	0	0	0
O=C(CCCn1c(=S)[nH]c2cc3c(cc2c1=O)OCO3)N1CCN(c2ccc(F)cc2)CC1	0	0	0	72	0	0
O=C1CC(N2CCSCC2)C(=O)N1CCc1ccccc1 (stereo unspecified)	0	0	0	0	0	0
Cc1ccc(SCC(=O)Nc2cccc(-c3nnc(-c4ccco4)o3)c2)cc1	0	0	0	91	0	0
NC(=O)CC(NC(=S)NCc1ccccc1)C(=O)O (stereo unspecified)	0	0	0	0	0	0
Cn1c(=O)c2c(nc(CN3CCN(Cc4ccccc4)CC3)n2Cc2ccccc2)n(C)c1=O	0	0	0	0	0	0
O=C(NC1CCCCC1)c1cc(-c2ccco2)on1	0	0	2.8	0	0	0
CN(C)S(=O)(=O)c1ccc(NC(=O)c2cc(F)c(F)cc2Cl)cc1	0	0	0	0	0	0
N#Cc1ccc(CN2CCN(C(=O)c3ccccc3)CC2)c(Cl)c1	0	74	0	0	0	0
CCC(C)(C)n1nnnc1C(c1cc2cc(OC)ccc2[nH]c1=O)N1CCc2ccccc21 (stereo unspecified)	0	63	0	100	0	0
CCOc1cc(C2C(C#N)=C(N)Oc3n[nH]c(-c4ccccc4)c32)ccc1O (stereo unspecified)	0	71	0	94	0	0

From PubChem
